Several values for one entry are separate records, joined by “and”; a condition that tells them apart may be missing. Equal entries are not always repeated.
System: human monocyte-derived macrophages (polarized)
Test: cell shape (eccentricity) Z-score vs DMSO control; higher = more elongated, M2-like morphology
Settings: 5 µM, 24 h, cytokines present during treatment
Method: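 Primary-screen hits were rescreened on polarized hMDMs with the differentiating cytokines (IL-4 + IL-13 or IFNg + TNFa) kept in the medium during treatment with compound at 5 uM for 24 h. The eccentricity Z-score vs DMSO wells is averaged over experiments.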

[1] = macrophage state: M2-polarized (IL-4 + IL-13)
[2] = macrophage state: M1-polarized (IFNg + TNFa)

In the case of `NC(N)=Nc1nc(CSCC/C(N)=N/S(N)(=O)=O)cs1`, the “cell shape (Z-score)” value [1] was 0.285.

With `O=C1c2ccccc2-c2n[nH]c3cccc1c23` the “cell shape (Z-score)” value [2] was 9.54.

`O=C(O)CC[C@H]1CC[C@@](c2cc(F)ccc2F)(S(=O)(=O)c2ccc(Cl)cc2)CC1` was tested, and the “cell shape (Z-score)” value [1] was 4.15.

In the case of `COCc1c(C(C)C)nc(C(C)C)c(/C=C/[C@@H](O)C[C@@H](O)CC(=O)O)c1-c1ccc(F)cc1`, the “cell shape (Z-score)” value [2] was 9.45.

In the case of `CC(C)(C)c1nc(-c2cccc(NS(=O)(=O)c3c(F)cccc3F)c2F)c(-c2ccnc(N)n2)s1`, the “cell shape (Z-score)” value [2] was -2.77.

`COc1ccc(-c2cc(=O)c3c(O)cc(OC)c(OC)c3o2)c(OC)c1` was tested, and the “cell shape (Z-score)” value [2] was -4.83.

With `O=C(Nc1ccc(OC(F)(F)F)cc1)c1sccc1NCc1ccnc2ccccc12` the “cell shape (Z-score)” value [2] was 3.81.

With `OCCN(CCO)c1nc(N2CCCCC2)c2nc(N(CCO)CCO)nc(N3CCCCC3)c2n1` the “cell shape (Z-score)” value [1] was 0.465.

In the case of `CC1=C(/C=C/C(C)=C/C=C/C(C)=C/C(=O)O)C(C)(C)CCC1`, the “cell shape (Z-score)” value [2] was 7.03.

In the case of `CCN(CC)CCNC(=O)c1c(C)[nH]c(/C=C2\C(=O)Nc3ccc(F)cc32)c1C`, the “cell shape (Z-score)” value [2] was 8.79 and 5.25.

For `N[C@@H](CC(=O)N1CCn2c(nnc2C(F)(F)F)C1)Cc1cc(F)c(F)cc1F`, the “cell shape (Z-score)” value [2] was 2.26.

With `O=C1c2ccc(Nc3ccc(F)cc3F)cc2CCc2ccc(OC[C@H](O)CO)cc21` the “cell shape (Z-score)” value [1] was 2.03.

In the case of `CC(=Cc1ccc(C(=O)O)cc1)c1ccc2c(c1)C(C)(C)CCC2(C)C`, the “cell shape (Z-score)” value [2] was -2.82.

`CC(=O)Cc1cc(=O)c2c(C)cc(O)c(C3OC(CO)C(O)C(O)C3O)c2o1` (stereo not given) was tested, and the “cell shape (Z-score)” value [1] was -1.16.

`CCCCCCCCCc1ccc(OCCOCCOCCOCCOCCOCCOCCOCCOCCO)cc1` was tested, and the “cell shape (Z-score)” value [2] was 5.89.

`c1ccc2c(Oc3nc(Nc4ccc(N5CCOCC5)cc4)c4ncn(C5CCCCC5)c4n3)cccc2c1` was tested, and the “cell shape (Z-score)” value [2] was 9.34.

In the case of `CN1[C@@H](CC(=O)c2ccccc2)CCC[C@H]1C[C@H](O)c1ccccc1`, the “cell shape (Z-score)” value [1] was 4.11.

`C[C@@H](N)[C@H]1CC[C@H](C(=O)Nc2ccncc2)CC1` was tested, and the “cell shape (Z-score)” value [2] was 5.7.

In the case of `Cc1cc(NS(=O)(=O)c2ccc(N)cc2)no1`, the “cell shape (Z-score)” value [1] was -9.54.

`NC(=O)Nc1sc(-c2ccc(F)cc2)cc1C(N)=O` was tested, and the “cell shape (Z-score)” value [2] was 7.48.

In the case of `COc1cc(C(=O)N2CCC(N3CCN(C)CC3)CC2)ccc1Nc1ncc2c(n1)N(C)c1ccccc1C(=O)N2C`, the “cell shape (Z-score)” value [2] was -5.99.

For `CCCc1c(OCC(O)COc2ccc3c(=O)cc(C(=O)O)oc3c2CCC)ccc(C(C)=O)c1O` (stereo not given), the “cell shape (Z-score)” value [1] was -2.27.

`COc1ccc2oc(-c3ccccc3OC)cc(=O)c2c1` was tested, and the “cell shape (Z-score)” value [2] was 0.285.

In the case of `COc1cc2c(cc1-c1c(C)noc1C)ncc1[nH]c(=O)n([C@H](C)c3ccccn3)c12`, the “cell shape (Z-score)” value [2] was -12.4.

With `COc1ccc2c(c1OC)CN(C)CCc1cc3c(cc1C(=O)C2)OCO3` the “cell shape (Z-score)” value [2] was -5.59.

With `O=C(Nc1ccc([N+](=O)[O-])cc1O)Nc1ccccc1Br` the “cell shape (Z-score)” value [1] was -12.2.

In the case of `CCC[C@H](NC(=O)/C(C#N)=C/c1cccc(Br)n1)c1ccccc1`, the “cell shape (Z-score)” value [1] was -2.53.

With `CCCCCCN(CCCCCC)C(=O)Cc1c(-c2ccc(F)cc2)[nH]c2ccccc12` the “cell shape (Z-score)” value [2] was -4.11.

With `Cn1cnc(-c2cc3nccc(Oc4ccc(NC(=S)NC(=O)Cc5ccccc5)cc4F)c3s2)c1` the “cell shape (Z-score)” value [2] was 3.19.

In the case of `C=C1C(=O)O[C@H]2C3=C(C)C[C@H](OC(C)=O)C[C@]3(C)CC[C@@H]12`, the “cell shape (Z-score)” value [2] was -1.91.

For `CCCSc1ccc2[nH]c(NC(=O)OC)nc2c1`, the “cell shape (Z-score)” value [1] was -6.38.

With `C[C@H]1[C@H](NC(=O)/C(=N\OC(C)(C)C(=O)O)c2csc(N)n2)C(=O)N1S(=O)(=O)O` the “cell shape (Z-score)” value [2] was 0.443.

With `Cc1ccc2c(=O)c3ccccc3n(CCCN)c2c1C` the “cell shape (Z-score)” value [2] was -0.216.

With `Cc1cc(N2CCOCC2)cc2[nH]c(-c3c(NC[C@@H](O)c4cccc(Cl)c4)cc[nH]c3=O)nc12` the “cell shape (Z-score)” value [2] was 2.38.

For `O=C(OC1C=C(CO)C2C(OC3OC(CO)C(O)C(O)C3O)OC=CC12O)c1ccc(O)cc1` (stereo not given), the “cell shape (Z-score)” value [2] was 3.32.

— the supplement of paper PMC7858590
